CYP2C9 inh: blockers of cytochrome P450 2C9 activity – biochemical, luminescence, ADME assay, primary screen; P11712; CYP2C9 Supersomes, luciferin-H conversion; inhibition, % at 5 µM; 20% of 96,000 active; AID 777, 2007;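 active means blocking of liver enzyme CYP2C9 beyond about 50% at 5 µM, limit read from the data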
Target sequence (P11712 whole entry, looked up): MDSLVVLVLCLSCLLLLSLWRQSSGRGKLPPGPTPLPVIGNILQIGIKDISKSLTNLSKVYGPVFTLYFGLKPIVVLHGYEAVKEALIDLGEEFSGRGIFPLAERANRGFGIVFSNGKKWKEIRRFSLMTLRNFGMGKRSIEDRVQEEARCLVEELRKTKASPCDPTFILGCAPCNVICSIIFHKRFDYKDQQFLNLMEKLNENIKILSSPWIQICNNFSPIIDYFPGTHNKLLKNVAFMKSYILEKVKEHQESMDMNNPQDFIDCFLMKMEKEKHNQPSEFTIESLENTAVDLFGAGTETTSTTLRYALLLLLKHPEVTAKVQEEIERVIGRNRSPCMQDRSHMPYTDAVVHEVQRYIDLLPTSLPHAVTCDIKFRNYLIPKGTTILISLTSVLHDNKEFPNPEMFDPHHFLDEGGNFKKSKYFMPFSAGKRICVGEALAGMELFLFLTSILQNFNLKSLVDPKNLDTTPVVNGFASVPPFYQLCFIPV
CYP2C19 inh: blockers of cytochrome P450 2C19 activity – biochemical, luminescence, ADME assay, primary screen; P33261; CYP2C19 Supersomes, luciferin-H EGE luminescence, 30 min; inhibition, % at 5 µM; 21% of 96,000 active; AID 778, 2007;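 active means CYP2C19 inhibition above a set limit at 5 µM in the primary screen, cut at about 50% in these data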;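 further: plate controls were negative control wells for no effect and 2.5 mM tranylcypromine positive control for full effect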
CYP2C9 activ: human CYP2C9 activators, primary screen, biochemical, luminescence | activation factor at 5 µM | 1.4% of 96,000 active | recombinant CYP2C9, luciferin-H conversion; stronger effect = higher value; factor 1 = untreated enzyme, 0 = blocked | Cytochrome P450 2C9 (Homo sapiens), P11712;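 active means activation factor of 2 or more for CYP2C9 at a 5 µM dose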;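 further: 0 = sulfaphenazole-blocked wells and 1 = vehicle-only wells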
CYP2C19 activ: human CYP2C19 activators, primary screen, biochemical, luminescence. recombinant CYP2C19, luciferin-H EGE luminescence; stronger effect = higher value; 0 = fully inhibited enzyme, 1 = untreated enzyme. activation factor at 5 µM. 96,000 tested, under 10 active;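 active means activation factor of at least 2 at 5 µM in the primary screen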;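 further: 0 = wells with 2.5 mM tranylcypromine and 1 = vehicle-only wells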
An asterisk follows results filed as active; . = no result given. Compounds with a hit are over-represented: about 31% of the library has one in this group of screens.

SMILES	CYP2C9 inh	CYP2C19 inh	CYP2C9 activ	CYP2C19 activ
Cc1ccc(C)c(NC(=S)N2CCC(N(C)CC3CCCO3)CC2)c1 (stereo not drawn)	2	2	1	1
COc1ccc(Cc2nc(-c3cccc(C)c3)no2)cc1	-5	-3	1	1
O=C(NC1CCCC1)C(Cc1ccccc1)n1cccc1 (stereo not drawn)	35	24	0.6	0.8
Cc1ccc(N2CC(C(=O)Nc3cccnc3)CC2=O)cc1 (stereo not drawn)	37	50	0.6	0.5
Cc1ccc(N2CC(C(=O)Nc3nnc(C)s3)CC2=O)cc1 (stereo not drawn)	28	-11	0.7	1.1
CCCOC(=O)c1ccc(NS(=O)(=O)c2cccs2)cc1	100*	-14	0	1.1
CSCC[C@H](NC(=O)NCc1ccc(F)cc1)C(=O)O	4	0	1	1
CCOC(=O)c1cnn(-c2ccccc2)c1-n1cccc1C(=O)C(=O)Nc1ccc(F)cc1	75*	39	0.3	0.6
COc1cc(NC(=O)C(C)Oc2ccccc2)cc(OC)c1 (stereo not drawn)	79*	86*	0.2	0.1
CN(c1ccccc1)S(=O)(=O)c1cccc(C(=O)N2CCN(c3ccccn3)CC2)c1	88*	79*	0.1	0.2
CC(C)C(c1nnnn1Cc1ccco1)N1CCN(c2nc3ccccc3s2)CC1 (stereo not drawn)	-6	-3	1.1	1
CN(C)c1nc(OCCOC(=O)Nc2ccc(Cl)cc2Cl)nc(N(C)C)n1	53*	98*	0.5	0
CCOC(=O)c1ccc(NC(=O)CSc2nnc(CNC(=O)c3ccccc3F)o2)cc1	40	27	0.6	0.7
COCCCNC(c1ccccc1)c1ccncc1 (stereo not drawn)	65*	86*	0.4	0.1
CO/N=C/NC(=O)N1OC[C@@H]2COc3ccc4ccccc4c3[C@@H]21	9	57*	0.9	0.4
O=C(OCCN=C1NS(=O)(=O)c2ccccc21)c1ccncc1	78*	-19	0.2	1.2
O=C(CSc1nc2ccccc2o1)NCc1ccco1	0	72*	1	0.3
O=C1CCC(=O)N1c1ccc(CSc2nc3ccccc3[nH]2)cc1	62*	64*	0.4	0.4
CSc1ccccc1NC(=O)COc1ccccc1Cl	59*	77*	0.4	0.2
CC(C)(C)N1CC2(c3ccccc3)CN(C(C)(C)C)CC(c3ccccc3)(C1)C2=O	4	-10	1	1.1
O=C(c1ccccc1/S(=N/S(=O)(=O)c1ccccc1)N1CCOCC1)N1CCOCC1 (stereo not drawn)	-12	-5	1.1	1.1
Cc1ccccc1NC(=O)CSc1nc(N2CCCCC2)nc(N2CCCCC2)n1	14	13	0.9	0.9
Cc1ccc(CNC(=O)CSc2ncccn2)cc1	14	77*	0.9	0.2
Cc1ccc(S(=O)(=O)N=C2SCCCS2)cc1	-104	37	2*	0.6
Nc1nc(C(=O)N2CCOCC2)nn1C(=O)c1ccc(Cl)cc1	-2	0	1	1
SMILES	CYP2C9 inh	CYP2C19 inh	CYP2C9 activ	CYP2C19 activ
CCOC(=O)c1ccccc1NC(=O)CSc1ncc(C(=O)OCC)c(N)n1	88*	40	0.1	0.6
Cc1ccccc1NC(=S)NC(NC(=O)C(C)(C)C)C(Cl)(Cl)Cl (stereo not drawn)	97*	23	0	0.8
O=C(CN1CCN(c2ccccn2)CC1)NC1CCCC1	21	6	0.8	0.9
CC(C)C(c1nnnn1CCc1ccccc1)N1CCOCC1 (stereo not drawn)	16	32	0.8	0.7
COc1ccc(OC)c(NC(=O)CSc2nnnn2-c2ccccc2F)c1	-14	22	1.1	0.8
COc1ccc2c(c1OC)C(=O)OC2Nc1ncccc1C (stereo not drawn)	-2	-12	1	1.1
O=C(COc1cccc(NC(=O)c2ccco2)c1)c1ccccc1	32	42	0.7	0.6
Cc1cc(C(=O)N2CCC(C(F)(F)F)n3nccc32)on1 (stereo not drawn)	-13	0	1.1	1
Fc1ccc(NCc2cccnc2)cc1	17	58*	0.8	0.4
O=C(CCCN1C(=O)CSc2ncccc21)N1CCN(Cc2ccccc2)CC1	19	18	0.8	0.8
O=C(NC1CCCCC1)C(c1ccc2ncccc2c1)N(Cc1ccc(F)cc1)C(=O)c1cccs1 (stereo not drawn)	84*	66*	0.2	0.3
O=C(NC1CCCCCCC1)C1CCN(S(=O)(=O)N2CCCC2)CC1	-5	-5	1.1	1.1
CSc1nc(N)nc(SCC(=O)c2ccc(C)cc2)c1C#N	54*	-3	0.5	1
Cn1c(CNS(=O)(=O)c2ccc(Cl)cc2)n[nH]c1=S	22	10	0.8	0.9
C/C(=N\O)C(=O)OC1CC(C)CCC1C(C)C (stereo not drawn)	96*	96*	0	0
c1ccc2c(c1)NC1(CCCCC1)n1c-2nc2ccccc21	36	20	0.6	0.8
COCCN1Cc2cccc(C(=O)Nc3cccnc3)c2C1=O	23	12	0.8	0.9
O=C1C2C3C=CC(O3)C2C(=O)N1CC(O)c1ccccc1 (stereo not drawn)	-7	8	1.1	0.9
O=C(NC(Cc1ccccc1)c1ccc2c(c1)OCCCO2)c1ccccc1F (stereo not drawn)	83*	77*	0.2	0.2
COc1ccc(Sc2ccc(NC(=O)c3ccccc3Cl)cc2C#N)cc1	-11	16	1.1	0.8
Cc1cc2c(c(N)n1)c(=O)oc1ccccc12	19	7	0.8	0.9
N#CCOC(=O)c1sccc1-n1cccc1	-95	9	2*	0.9
Cc1c(NC(=O)c2cc(CC(C)C)on2)c(=O)n(-c2ccccc2)n1C	14	6	0.9	0.9
Cc1sc2ncnc(SCC(=O)N3CCC(c4noc5ccc(F)cc45)CC3)c2c1C	79*	65*	0.2	0.4
CCc1cccc(NC(=O)CCc2nc(-c3cccs3)no2)c1	83*	93*	0.2	0.1
SMILES	CYP2C9 inh	CYP2C19 inh	CYP2C9 activ	CYP2C19 activ
CCOc1cc(NC(=S)Nc2ccccc2)c(OCC)cc1NC(=O)c1ccc(OC)cc1	69*	48	0.3	0.5
Cc1cccc(N(C(=O)CCC(=O)Nc2cc(C)on2)C(C(=O)NC2CCCC2)c2ccncc2)c1 (stereo not drawn)	84*	81*	0.2	0.2
Cc1ccccc1-n1nc2c(c1NC(=O)c1ccc(Br)o1)CSC2	57*	15	0.4	0.8
COc1ccccc1N1CCN(C(=O)Cn2nc(C(F)(F)F)c3c2CCC3)CC1	-94	48	1.9	0.5
CCC(CC)C(=O)NCCc1ccc(F)cc1	15	27	0.9	0.7
O=C(c1ccc(F)cc1)N1CCCCC(Sc2nnc3ccccn23)C1=O (stereo not drawn)	-21	-18	1.2	1.2
Cn1cccc1CNC(=O)Nc1ccccc1	37	75*	0.6	0.2
O=C(Nc1cccc(F)c1)C1CCN(C(=O)c2ccccc2Cl)CC1	44	45	0.6	0.5
NC(=O)CN(c1ccccc1)C1SC(=O)N(Cc2ccccc2)C1=O (stereo not drawn)	14	52*	0.9	0.5
Cc1nc2cc(Cl)ccc2n1-c1ccccc1	16	80*	0.8	0.2
O=C(NCC(F)(F)F)Nc1ccccn1	-15	-7	1.1	1.1

High-throughput results as filed in PubChem.
